Common to all, as to parameters: scale not given: direction of the effect not stated beside the values
The target of assay [1] is Protein translocase subunit SecA (Escherichia coli (strain K12)) (UniProt P10408). Put plainly: Assay to Identify E. coli SecA ATPase Inhibitors. Type of assay: functional. Conditions: 30 µM.
In assay [2] the target is T1, Ubiquitin-activating enzyme e1, putative (Leishmania donovani (strain BPK282A1)) (UniProt E9BSI1).
T1 sequence (whole entry): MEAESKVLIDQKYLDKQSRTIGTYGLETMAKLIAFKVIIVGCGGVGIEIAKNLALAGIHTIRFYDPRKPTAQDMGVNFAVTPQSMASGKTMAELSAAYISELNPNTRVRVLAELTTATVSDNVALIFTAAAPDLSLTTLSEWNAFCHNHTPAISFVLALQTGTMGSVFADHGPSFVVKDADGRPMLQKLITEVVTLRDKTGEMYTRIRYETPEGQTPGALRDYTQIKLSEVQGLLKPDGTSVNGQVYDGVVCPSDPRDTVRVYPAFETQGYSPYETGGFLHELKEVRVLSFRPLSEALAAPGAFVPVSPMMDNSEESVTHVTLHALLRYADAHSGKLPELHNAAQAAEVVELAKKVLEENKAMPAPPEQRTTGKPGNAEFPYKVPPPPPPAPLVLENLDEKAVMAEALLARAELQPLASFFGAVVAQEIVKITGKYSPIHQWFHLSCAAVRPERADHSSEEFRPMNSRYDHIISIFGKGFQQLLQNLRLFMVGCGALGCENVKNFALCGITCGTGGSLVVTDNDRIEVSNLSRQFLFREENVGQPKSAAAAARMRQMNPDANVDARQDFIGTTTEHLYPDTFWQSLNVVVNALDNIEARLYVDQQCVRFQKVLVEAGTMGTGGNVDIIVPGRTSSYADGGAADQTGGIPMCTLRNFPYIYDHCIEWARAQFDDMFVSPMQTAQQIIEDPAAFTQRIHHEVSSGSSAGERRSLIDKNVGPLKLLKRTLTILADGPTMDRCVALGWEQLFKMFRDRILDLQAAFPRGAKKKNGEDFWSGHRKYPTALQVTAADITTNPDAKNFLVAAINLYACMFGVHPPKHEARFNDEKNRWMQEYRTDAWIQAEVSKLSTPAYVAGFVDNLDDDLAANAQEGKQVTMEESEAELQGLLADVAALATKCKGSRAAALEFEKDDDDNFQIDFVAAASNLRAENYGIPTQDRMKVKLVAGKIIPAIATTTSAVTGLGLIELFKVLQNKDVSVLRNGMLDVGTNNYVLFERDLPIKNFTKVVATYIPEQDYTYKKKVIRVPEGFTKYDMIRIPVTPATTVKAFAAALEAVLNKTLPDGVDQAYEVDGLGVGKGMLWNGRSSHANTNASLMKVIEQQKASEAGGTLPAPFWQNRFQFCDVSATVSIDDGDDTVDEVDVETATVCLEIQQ
Put plainly: Leishmania donovani Ubiquitin Activating Enzyme (LdE1). It counts as functional. To be noted: 30 µM.

Assay [3] has as its target AMP-activated protein kinase, AMPK (Homo sapiens) (UniProt P54646+O43741+P54619+Q9UGJ0+Q9Y478+Q13131+Q9UGI9). Put plainly: AMP-dependent Kinase enzyme assay. An in vitro enzyme assay that detects ADP turnover that is directly proportional to AMPK activity. This uses naive AMPK that is activated during the assay with MK-8722. It counts as functional. Conditions: 30 µM.

In assay [4] the target is Sialic acid-binding Ig-like lectin 9 (Homo sapiens) (UniProt Q9Y336). The assay is described as follows: Hs-Siglec9 ALPHAscreen SOP 20170721. To be noted: 10 µM. (Bead proximity is the source of the signal in Alpha formats.)
The next assay relates to Trypanosoma cruzi. Put plainly: Trypanosoma cruzi phosphomannomutase and mannose-1-phosphate guanylyltransferase assay. It counts as functional. To be noted: 10 µM.
Assay [5] has as its target T2, Arginase-2, mitochondrial (Homo sapiens) (UniProt P78540).
T2 sequence (whole entry): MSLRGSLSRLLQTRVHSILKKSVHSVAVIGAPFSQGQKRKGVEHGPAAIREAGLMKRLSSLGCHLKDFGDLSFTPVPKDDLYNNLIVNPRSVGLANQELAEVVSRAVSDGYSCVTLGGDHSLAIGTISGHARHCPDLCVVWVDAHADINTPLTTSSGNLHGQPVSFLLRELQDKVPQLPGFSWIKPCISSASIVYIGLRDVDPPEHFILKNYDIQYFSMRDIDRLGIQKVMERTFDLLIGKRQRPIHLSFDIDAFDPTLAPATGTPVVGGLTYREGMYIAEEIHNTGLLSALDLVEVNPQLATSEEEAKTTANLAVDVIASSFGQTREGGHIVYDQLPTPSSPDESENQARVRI
Put plainly: in vitro enzyme assay to detect the production of urea directly proportional to the activity of Arginase II. Also: in the data most compounds retested in dose-response had high values. It counts as functional. Conditions: 33.3 µM.

Assay [6] has as its target T3, Proteasome subunit beta (Trypanosoma cruzi) (UniProt O96673).
T3 sequence (whole entry): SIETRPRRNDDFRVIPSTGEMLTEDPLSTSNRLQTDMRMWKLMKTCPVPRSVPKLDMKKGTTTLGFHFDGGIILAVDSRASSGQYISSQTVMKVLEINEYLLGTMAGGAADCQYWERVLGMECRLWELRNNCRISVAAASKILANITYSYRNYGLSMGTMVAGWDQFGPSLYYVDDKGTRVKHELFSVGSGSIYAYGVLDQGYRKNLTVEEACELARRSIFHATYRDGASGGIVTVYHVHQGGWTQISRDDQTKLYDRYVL
Put plainly: Trypanosoma cruzi proteasome chymotrypsin-like activity (TcProtChymo) assay. Also: in the data most compounds retested in dose-response had high values. Type of assay: functional. Conditions: 9.37 µM.

The next assay is filed under the species Homo sapiens. Put plainly: To identify inhibition of the IFN signalling (Jak-Stat) pathway via expression of an eGFP reporter gene under the control of an IFN-stimulated response element (ISRE) containing MxA promoter. It counts as functional. To be noted: 30 µM.
The target of assay [7] is T4, Tyrosyl-tRNA synthetase, putative (Trypanosoma cruzi (strain CL Brener)) (UniProt Q4DSP6).
T4 sequence (whole entry): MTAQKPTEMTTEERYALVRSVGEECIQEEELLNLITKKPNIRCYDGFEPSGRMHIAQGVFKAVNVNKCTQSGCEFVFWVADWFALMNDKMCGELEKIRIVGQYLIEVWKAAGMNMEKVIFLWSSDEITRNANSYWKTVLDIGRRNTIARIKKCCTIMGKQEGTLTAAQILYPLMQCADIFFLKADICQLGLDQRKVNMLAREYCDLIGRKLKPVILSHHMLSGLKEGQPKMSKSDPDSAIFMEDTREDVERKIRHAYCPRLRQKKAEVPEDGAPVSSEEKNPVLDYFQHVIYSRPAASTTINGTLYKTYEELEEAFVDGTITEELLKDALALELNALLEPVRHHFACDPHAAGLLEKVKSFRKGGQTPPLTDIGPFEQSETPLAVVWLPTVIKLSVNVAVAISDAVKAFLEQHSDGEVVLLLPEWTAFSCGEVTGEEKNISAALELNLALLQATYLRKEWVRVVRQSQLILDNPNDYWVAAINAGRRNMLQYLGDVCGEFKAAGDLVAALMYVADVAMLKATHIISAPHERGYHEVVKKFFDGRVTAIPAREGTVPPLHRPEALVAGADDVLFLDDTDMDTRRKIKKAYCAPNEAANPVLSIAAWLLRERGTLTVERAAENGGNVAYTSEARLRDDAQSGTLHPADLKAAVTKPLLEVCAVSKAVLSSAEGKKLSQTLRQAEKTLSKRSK
Put plainly: Trypanosoma cruzi tyrosyl tRNA synthetase (TcYRS) _High Tyrosine SOP. Also: in the data most compounds retested in dose-response had high values. Conditions: 30 µM. Type of assay: functional.

For assay [8], the target named is T4, Tyrosyl-tRNA synthetase, putative (Trypanosoma cruzi (strain CL Brener)). Put plainly: Trypanosoma cruzi tyrosyl tRNA synthetase (TcYRS) SOP. It counts as functional. To be noted: 30 µM.
Assay [9] deals with Chromo domain-containing protein 1 (Saccharomyces cerevisiae (strain ATCC 204508 / S288c) (Baker's yeast)) (UniProt P32657). The assay is described as follows: ScCHD-1 Enzyme Inhibition Assay. Also: in the data most compounds retested in dose-response had high values. Type of assay: functional. To be noted: 30 µM.

For some of these results: Entries with a potency or affinity are not part of this list.

Sequence of Chromo domain-containing protein 1 (Saccharomyces cerevisiae (strain ATCC 204508 / S288c) (Baker's yeast)) (P32657 whole entry, the tested form may be a part): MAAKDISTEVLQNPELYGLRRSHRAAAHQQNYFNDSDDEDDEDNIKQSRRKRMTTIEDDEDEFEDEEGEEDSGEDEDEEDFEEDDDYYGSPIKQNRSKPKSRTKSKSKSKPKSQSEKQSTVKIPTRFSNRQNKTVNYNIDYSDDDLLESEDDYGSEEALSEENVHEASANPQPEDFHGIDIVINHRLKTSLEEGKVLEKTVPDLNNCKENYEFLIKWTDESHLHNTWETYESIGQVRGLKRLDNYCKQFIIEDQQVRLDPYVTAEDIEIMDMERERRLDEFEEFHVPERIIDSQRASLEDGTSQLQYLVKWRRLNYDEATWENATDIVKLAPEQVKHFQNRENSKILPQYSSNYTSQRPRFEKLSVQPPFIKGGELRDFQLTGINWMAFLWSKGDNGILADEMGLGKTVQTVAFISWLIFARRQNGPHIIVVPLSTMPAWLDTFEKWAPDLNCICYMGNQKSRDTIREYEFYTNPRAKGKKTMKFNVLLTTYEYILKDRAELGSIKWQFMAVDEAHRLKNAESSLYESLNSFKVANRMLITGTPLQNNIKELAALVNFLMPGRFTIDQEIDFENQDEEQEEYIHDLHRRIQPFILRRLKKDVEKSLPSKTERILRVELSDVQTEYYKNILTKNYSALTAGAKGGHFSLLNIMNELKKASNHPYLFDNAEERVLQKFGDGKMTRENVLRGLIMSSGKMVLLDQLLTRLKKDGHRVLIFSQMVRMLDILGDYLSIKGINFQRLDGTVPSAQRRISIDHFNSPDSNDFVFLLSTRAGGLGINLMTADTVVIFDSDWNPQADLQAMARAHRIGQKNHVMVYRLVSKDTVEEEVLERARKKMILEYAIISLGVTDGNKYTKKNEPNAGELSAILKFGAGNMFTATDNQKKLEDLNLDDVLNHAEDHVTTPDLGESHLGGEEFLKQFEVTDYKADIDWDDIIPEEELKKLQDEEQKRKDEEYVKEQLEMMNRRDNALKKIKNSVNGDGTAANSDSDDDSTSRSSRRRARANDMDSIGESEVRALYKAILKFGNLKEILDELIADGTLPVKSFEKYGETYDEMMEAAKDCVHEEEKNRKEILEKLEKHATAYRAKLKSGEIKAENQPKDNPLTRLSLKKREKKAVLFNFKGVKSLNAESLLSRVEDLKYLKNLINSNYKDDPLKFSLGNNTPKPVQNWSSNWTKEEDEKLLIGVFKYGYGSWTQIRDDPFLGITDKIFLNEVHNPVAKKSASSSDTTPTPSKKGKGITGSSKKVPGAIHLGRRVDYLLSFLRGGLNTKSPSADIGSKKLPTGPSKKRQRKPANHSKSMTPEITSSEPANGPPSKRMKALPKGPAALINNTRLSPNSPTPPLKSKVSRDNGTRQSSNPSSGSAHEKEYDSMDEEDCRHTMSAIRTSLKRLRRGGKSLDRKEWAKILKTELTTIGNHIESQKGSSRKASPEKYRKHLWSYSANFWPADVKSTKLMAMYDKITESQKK
Sequence of Protein translocase subunit SecA (Escherichia coli (strain K12)) (P10408 whole entry): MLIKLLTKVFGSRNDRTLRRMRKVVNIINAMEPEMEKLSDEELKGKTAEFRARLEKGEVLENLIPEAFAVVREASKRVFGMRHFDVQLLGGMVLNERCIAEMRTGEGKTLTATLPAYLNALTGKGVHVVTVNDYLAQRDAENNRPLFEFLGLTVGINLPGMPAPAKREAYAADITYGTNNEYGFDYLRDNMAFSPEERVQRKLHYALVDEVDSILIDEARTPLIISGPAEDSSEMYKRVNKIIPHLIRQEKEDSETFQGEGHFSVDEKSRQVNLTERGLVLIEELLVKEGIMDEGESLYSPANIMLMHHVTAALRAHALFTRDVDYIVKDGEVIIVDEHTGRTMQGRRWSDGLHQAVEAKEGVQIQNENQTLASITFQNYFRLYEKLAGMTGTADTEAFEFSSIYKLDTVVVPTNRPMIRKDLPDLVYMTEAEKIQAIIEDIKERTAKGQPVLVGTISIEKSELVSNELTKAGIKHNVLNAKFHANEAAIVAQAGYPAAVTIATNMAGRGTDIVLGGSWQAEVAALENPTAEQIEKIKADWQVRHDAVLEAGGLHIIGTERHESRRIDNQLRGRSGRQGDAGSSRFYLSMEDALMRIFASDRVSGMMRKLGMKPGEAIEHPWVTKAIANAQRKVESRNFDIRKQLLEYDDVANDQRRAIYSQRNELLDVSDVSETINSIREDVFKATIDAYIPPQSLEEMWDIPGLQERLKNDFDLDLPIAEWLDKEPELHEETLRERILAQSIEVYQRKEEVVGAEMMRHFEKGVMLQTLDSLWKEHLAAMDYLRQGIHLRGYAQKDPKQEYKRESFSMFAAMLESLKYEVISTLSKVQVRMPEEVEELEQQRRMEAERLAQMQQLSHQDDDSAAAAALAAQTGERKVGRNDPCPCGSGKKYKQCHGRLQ
Sequence of Sialic acid-binding Ig-like lectin 9 (Homo sapiens) (Q9Y336 whole entry): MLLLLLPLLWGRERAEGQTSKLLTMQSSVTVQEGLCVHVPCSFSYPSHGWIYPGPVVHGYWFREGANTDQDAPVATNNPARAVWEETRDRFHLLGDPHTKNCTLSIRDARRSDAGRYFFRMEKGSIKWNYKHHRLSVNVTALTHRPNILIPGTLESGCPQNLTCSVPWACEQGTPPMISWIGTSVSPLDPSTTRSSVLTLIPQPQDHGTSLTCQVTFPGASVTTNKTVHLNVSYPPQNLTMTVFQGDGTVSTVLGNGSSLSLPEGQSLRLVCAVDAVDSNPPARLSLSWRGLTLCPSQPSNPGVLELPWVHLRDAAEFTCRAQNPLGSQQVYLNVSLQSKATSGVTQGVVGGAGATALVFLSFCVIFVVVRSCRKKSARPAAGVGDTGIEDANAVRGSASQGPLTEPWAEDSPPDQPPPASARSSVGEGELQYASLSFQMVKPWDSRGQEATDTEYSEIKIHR

On to `CCc1n[nH]c(C2CN(C(=O)c3csnn3)CCO2)n1` (stereo unspecified), for which the Percent Effect in [1] was -7.28%; in assay [2] it was 10.4%; in assay [3], 0.934%; in assay [4], 4.09%; in the assay with Trypanosoma cruzi it was 7.15%; in assay [5], -5.26%. Moreover, the Percent Effect in [6] was 6.06%; in the assay filed under Homo sapiens it was 3.52%; in assay [7] it was 2.86%; in [8] it was 11.8%; in assay [9], -11.6%.

As for `CN(C)c1ncccc1CNC(=O)N1CCCC1CN1CCCCC1` (stereo unspecified), the Percent Effect in assay [1] is -3.1%; in assay [2] it was 23.4%; in [3], -3.23%; in assay [4], 0.716%; in the assay on Trypanosoma cruzi, -2.25%; in assay [5], -0.356%. Moreover, the Percent Effect in [6] is 9.63%; in the assay filed under Homo sapiens it was 3.33%; in [7], 7.77%; in assay [8] it was 14.6%; in [9], -9.2%.

With `Cc1cnn(CCC(=O)N2CCC(Nc3cccnn3)CC2)c1`, the Percent Effect in [1] was -6.66%; in assay [2] it was 5.41%; in [3] it was 1.21%; in assay [4], 3.62%; with Trypanosoma cruzi, -5%; in [5] it was -2%. Moreover, the Percent Effect is -3.6% in assay [6]; 16.4% in the assay listed under Homo sapiens; 0.493% in assay [7]; -8.64% in assay [8]; 2.32% in assay [9].

In the case of `COCCC(=O)N1C[C@@H]2COC[C@]2(COCc2cccnc2)C1`, the Percent Effect in [1] is -1.17%; in [2], 13%; in assay [3], 1.86%; in assay [4], -1.48%; in the assay with Trypanosoma cruzi, -14.7%; in assay [5] it was 12.3%. In addition, the Percent Effect in assay [6] was 12%; in the assay filed under Homo sapiens, 17.3%; in [7], -1.06%; in assay [8] it was 8.97%; in assay [9], -8.34%.

Take `O=C(Cc1cccc(F)c1)NCCNCc1ccc2c(c1)CCO2`: the Percent Effect was -4.03% in assay [1]; 13% in assay [2]; -6% in assay [3]; 17.2% in assay [4]; 3.93% in the assay with Trypanosoma cruzi; -1.42% in [5]. Besides, the Percent Effect in assay [6] was -1.52%; in the assay filed under Homo sapiens, -5.5%; in assay [7] it was 8.74%; in [8], 19.5%; in [9] it was -5.42%.

`COCC(=O)NCc1cc(=O)n2c(n1)CN(Cc1ccsc1)CCC2`: the Percent Effect was -5.93% in assay [1]; 8.11% in assay [2]; 3.64% in assay [3]; -0.625% in [4]; -2.83% with Trypanosoma cruzi; 6.05% in assay [5]. Besides, the Percent Effect in assay [6] is 17.9%; in the assay filed under Homo sapiens it was -15.7%; in assay [7], 2.16%; in [8], 5.13%; in assay [9], 2.68%.

Regarding `O=C(CCNC(=O)c1ccccc1N1CCOCC1)NC1CCCC1`, the Percent Effect was -4.31% in [1]; 16.4% in assay [2]; -6.31% in assay [3]; 6.63% in assay [4]; 4.76% with Trypanosoma cruzi; -0.798% in assay [5]. The Percent Effect in assay [6] is 13.1%; in the assay filed under Homo sapiens it was -7.41%; in [7] it was 8.33%; in assay [8] it was 21%; in assay [9], -9.11%.

On to `c1cnnc(NCC2CN(Cc3cccc4c3OCCO4)CCO2)c1` (stereo unspecified), for which the Percent Effect in [1] is -3.5%; in assay [2], 5.2%; in assay [3], 2.26%; in [4] it was 4.61%; with Trypanosoma cruzi, 9.55%; in [5], -2.13%. Besides, the Percent Effect was 1.18% in assay [6]; 18.6% in the assay listed under Homo sapiens; 10.7% in assay [7]; 24.4% in [8]; -7.39% in [9].

Take `CCc1nnc2n1CCN(CC(=O)Nc1sccc1C#N)C2`: the Percent Effect in assay [1] was -4.04%; in [2], 10.5%; in assay [3] it was -7.74%; in assay [4] it was -3.22%; in the assay with Trypanosoma cruzi it was -8.68%; in assay [5] it was 5.4%. Moreover, the Percent Effect is 12.6% in assay [6]; -5.63% in the assay listed under Homo sapiens; 5.42% in assay [7]; 6.17% in [8]; -3.17% in assay [9].

As to `CC(C)N1CCOCC2(CN(Cc3ccco3)CCO2)C1` (stereo unspecified), the Percent Effect in [1] is -0.00842%; in assay [2], -5.48%; in assay [3], 2.81%; in [4], 4.65%; in the assay on Trypanosoma cruzi it was -2.58%; in [5] it was 2.4%. Moreover, the Percent Effect in assay [6] came out at 13.8%; in the assay listed under Homo sapiens it was 3.21%; in assay [7], 2.08%; in [8] it was 8.64%; in assay [9], 0.188%.

`CNC(=O)N1C[C@H]2CC[C@@]3(N=C(c4ccccc4)NC3=O)[C@H]2C1`: the Percent Effect in assay [1] is -5.03%; in [2], 2.6%; in [3], 0.951%; in [4], 7.17%; in the assay on Trypanosoma cruzi it was 9.73%; in [5], -67.6%. Further, the Percent Effect in assay [6] is 9.48%; in the assay filed under Homo sapiens, 12.9%; in assay [7] it was 2.15%; in [8], 11.1%; in [9] it was -1.88%.

The values are drawn from ChEMBL document CHEMBL3988442, “University of Dundee, Small-Polar-MMV Screening Library” (2021).
